Reference: PubChem BioAssay (Tox21)
Inconclusive results are not listed. The source made the active and inactive calls. Unless noted, the call rests on the fitted dose curve; in most records, active means well fitted curve in the direction sought with a large enough effect in the repeat runs; inconclusive means weak or mixed curves; inactive means no such curve, though single readings can be large; an effect the other way counts as inactive or inconclusive.

Experiments:
[1] = qHTS assay to identify small molecule agonists of the vitamin D receptor (VDR) signaling pathway - cell viability counter screen (AID 743224); further: series mostly up to about 63 µM; nearly all actives have a fitted effect of over 50% in size
Procedure, shortened: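 Compounds were pin-transferred onto VDR-bla cells plated 4 h earlier; following 16 h incubation at 37C, cell viability was quantified by CellTiter-Glo luminescence after 30 min at room temperature.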

[2] = qHTS assay to identify small molecule antagonists of the vitamin D receptor (VDR) signaling pathway - cell viability counter screen (AID 743225); further: nearly all actives have a fitted effect of over 50% in size
Procedure, shortened: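 Compounds were pinned onto VDR-bla HEK 293T cells together with 1-alpha,25-dihydroxyvitamin D3 at 3 nM final. After 16 h at 37C and 5% CO2 plus the reporter readout, cell viability was measured by CellTiter-Glo luminescence (30 min, room temperature).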

[3] = qHTS assay to identify small molecule agonists of the NFkB signaling pathway (AID 1159509; active means well fitted curve in the direction sought with a large enough effect in the signal ratio in the repeat runs, not every such curve was filed as active; the % refers to the signal ratio; further: series mostly up to about 61 µM)
Procedure, shortened: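 Readout: FRET fluorescence, 405 nm excitation, 460/530 nm emission; beta-lactamase expression disrupts FRET. Cells: ME-180 stably carrying NF-kB-driven bla reporter. Compound exposure 5 hr, 37 C, 5% CO2.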

[4] = qHTS assay to identify small molecule agonists of the NFkB signaling pathway - cell viability counter screen (AID 1159515; calls by dose curve; further: series mostly up to about 61 µM; nearly all actives have a fitted effect of over 55% in size)
Procedure, shortened: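 Parallel cytotoxicity counter screen in ME-180 cells carrying an NFkB-response-element beta-lactamase reporter, 2,000 cells/well. Compound exposure lasted 5 hr at 37 C, 5% CO2. Cell viability was quantified by CellTiter-Glo luminescence.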

[5] = qHTS assay to identify small molecule agonists of the endoplasmic reticulum stress response signaling pathway (AID 1159516; active means well fitted activation curve with a large enough effect in the signal ratio in the repeat runs, not every such curve was filed as active; the % refers to the signal ratio)
Procedure, shortened: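 Using a HeLa line with an ESRE-driven beta-lactamase gene, agonist activity was measured by FRET substrate fluorescence (460 and 530 nm emission) after cells were treated with compounds for 5 hr at 37 C and 5% CO2.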

[6] = qHTS assay to identify small molecule agonists of the endoplasmic reticulum stress response signaling pathway - cell viability counter screen (AID 1159517; calls by dose curve;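 further: HeLa cells carrying an ER stress response element beta-lactamase reporter; series mostly up to about 61 µM; nearly all actives have a fitted effect of over 50% in size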)
Procedure, shortened: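 Cytotoxicity of test compounds toward ESRE-bla HeLa cells was assessed after 5 hr exposure. The luminescent CellTiter-Glo signal was measured 30 min after reagent addition.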

[7] = qHTS assay to identify small molecule antagonists of the retinoid-related orphan receptor gamma (ROR-gamma) signaling pathway - cell viability counter screen (AID 1159520); further: nearly all actives have a fitted effect of over 50% in size
Procedure, shortened: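 Tet-on ROR gamma CHO cells (1,000/well) were plated 4 hr, given compounds in DMSO for 2 hr at 37 C, then induced with 1 uM final doxycycline for 16 hr. Viability was read as ATP by CellTiter-Glo luminescence after 30 min.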

[8] = molecular target: Nuclear receptor ROR-gamma (Homo sapiens) (UniProt P51449); test: qHTS assay to identify small molecule antagonists of the retinoid-related orphan receptor gamma (ROR-gamma) signaling pathway (AID 1159521)
Procedure, shortened: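 Test compounds were applied to Tet-on RORγ CHO cells 2 h ahead of doxycycline hyclate (1 uM final). Luciferase reporter activity was quantified by luminescence after 16 h at 37 C and 5% CO2.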

[9] = qHTS assay to identify small molecule agonists of the AP-1 signaling pathway - cell viability counter screen (AID 1159525; calls by dose curve; further: nearly all actives have a fitted effect of over 55% in size)
Procedure, shortened: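 Each titration point was normalised to DMSO and tetra n-octyl ammonium bromide controls. The read was Cell Titer Glo luminescence after 30 min at RT, following 5 h compound exposure of ME-180 AP-1-bla cells at 37 °C.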

[10] = qHTS assay to identify small molecule agonists of the AP-1 signaling pathway (AID 1159526; calls by dose curve)
[11] = molecular target: Retinoic acid receptor RXR-alpha (Homo sapiens) (UniProt P19793); test: qHTS assay to identify small molecule agonists of the RXR signaling pathway (AID 1159527; calls by dose curve; further: nearly all actives have a fitted effect of over 35% in size)
Chain of Retinoic acid receptor RXR-alpha (Homo sapiens) (P19793 whole entry, looked up): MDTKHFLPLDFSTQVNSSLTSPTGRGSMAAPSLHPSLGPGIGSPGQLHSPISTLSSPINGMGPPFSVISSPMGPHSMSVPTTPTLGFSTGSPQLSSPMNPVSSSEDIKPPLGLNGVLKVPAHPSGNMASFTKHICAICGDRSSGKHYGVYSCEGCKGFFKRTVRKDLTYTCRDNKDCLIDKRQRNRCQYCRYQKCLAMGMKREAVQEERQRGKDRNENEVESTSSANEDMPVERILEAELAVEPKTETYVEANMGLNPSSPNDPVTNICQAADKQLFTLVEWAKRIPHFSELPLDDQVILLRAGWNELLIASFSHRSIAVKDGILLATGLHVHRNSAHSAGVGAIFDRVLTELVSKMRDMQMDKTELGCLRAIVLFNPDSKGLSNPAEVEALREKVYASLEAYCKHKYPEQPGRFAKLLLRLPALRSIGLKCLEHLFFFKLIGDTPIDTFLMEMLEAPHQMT
Procedure, shortened: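 Using 9-cis retinoic acid as the reference agonist, chemicals were tested in HEK 293T cells […] for 16 hr; substrate loading lasted 2 hr at room temperature.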

[12] = qHTS assay to identify small molecule antagonists of the retinoid acid receptor (RAR) signaling pathway - cell viability counter screen (AID 1159551); further: nearly all actives have a fitted effect of over 35% in size
Procedure, shortened: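 ATP-based viability, C3RL4 cells, 6 h at 37 C with 1 uM final retinol co-added after compound; luminescence read 30 min post CellTiter-Glo, RT.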

[13] = qHTS assay to identify small molecule agonists of the retinoic acid receptor (RAR) signaling pathway (AID 1159553)
Procedure, shortened: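 Quantitative high-throughput format: the Tox21 10K library was tested on C3RL4 RARE-luciferase cells for 6 hr at 37 C and 5% CO2, with luminescence measured after a 30 min room-temperature reagent step.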

[14] = qHTS assay to identify small molecule agonists of the RXR signaling pathway - cell viability counter screen (AID 1159529)
Procedure, shortened: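 Compounds dissolved in DMSO were pinned onto HEK 293T cells carrying a beta-lactamase reporter under RXR-alpha control and incubated 16 hr. Cytotoxicity was then quantified by CellTiter-Glo luminescence.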

[15] = qHTS assay to identify small molecule antagonists of the retinoic acid receptor (RAR) signaling pathway (AID 1159552; further: nearly all actives have a fitted effect of over 50% in size)
Procedure, shortened: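 Test chemicals and DMSO controls were pin-transferred onto C3RL4 cells a day after seeding; retinol (1 uM final) followed at once. Luminescent reporter output was quantified after 6 hr of co-incubation and 30 min with detection reagent.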

[16] = qHTS assay to identify small molecule antagonists of the estrogen related receptor (ERR) signaling pathway - cell viability counter screen (AID 1224818);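 further: series mostly up to about 46 µM; viability measured after 17.5 h of compound exposure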
Procedure, shortened: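 Quantitative high-throughput viability counter screen in ERR cells. Compounds (DMSO) incubated 17.5 h at 37 C; read-out was CellTiter-Fluor fluorescence.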

[17] = qHTS assay to identify small molecule antagonists of the estrogen related receptor signaling pathway with the pleiotropic PPARgamma coactivator (PGC) cell viability counter screen (AID 1224822; further: series mostly up to about 46 µM)
Procedure, shortened: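 Cytotoxicity in the PGC/ERR cell line is assessed with CellTiter-Fluor, read as fluorescence intensity 30 min after reagent addition, following 17.5 h compound treatment at 37 C.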

Measured: Potency

CC(=O)Oc1ccc(C)cc1
inactive: [1] | [2] | [3] | [4] | [5] | [6] | [7] | [8] | [9] | [10] | [11] | [12] | [13]

CC(=O)OCc1ccccc1
inactive: [1] | [2] | [3] | [4] | [5] | [6] | [7] | [8] | [9] | [10] | [11] | [14] | [12] | [13]

CC(=O)CCC=C(C)C
inactive: [1] | [2] | [3] | [4] | [5] | [7] | [8] | [9] | [10] | [11] | [14] | [12] | [13]

CC(C)(C#N)c1cc(Cn2cncn2)cc(C(C)(C)C#N)c1
inactive: [1] | [2] | [3] | [4] | [5] | [6] | [7] | [8] | [9] | [10] | [11] | [14] | [12]

Brc1ccc(Br)c(Br)c1
inactive: [1] | [2] | [3] | [4] | [5] | [6] | [7] | [8] | [9] | [10] | [11] | [14] | [12] | [15] | [13]

O=C(O)/C=C/C(=O)O
inactive: [1] | [2] | [3] | [4] | [5] | [6] | [7] | [8] | [9] | [10] | [11] | [14] | [12]

CC(C)CC(C)O (centres undefined)
inactive: [1] | [2] | [3] | [4] | [5] | [6] | [7] | [8] | [9] | [10] | [11] | [14] | [12] | [13]

NCCNCCN
inactive: [1] | [2] | [3] | [4] | [5] | [7] | [8] | [9] | [10] | [11] | [14] | [12] | [15] | [13]

CCNc1ccccc1
inactive: [1] | [2] | [3] | [4] | [5] | [6] | [7] | [8] | [9] | [10] | [11] | [14] | [12] | [15] | [13]

O=c1[nH]cnc2[nH]ncc12
inactive: [1] | [2] | [3] | [4] | [6] | [7] | [8] | [9] | [10] | [11] | [12] | [15] | [13] | [16] | [17]
